# Assay results published in PubChem BioAssay (EPA / NIEHS).
# Active and inactive are the calls of the source. The calls were made as follows: active = hit-call score of the fitted dose curve at least 0.9, where 1 is the maximum; inactive = score below 0.9.
# Read-out: Plasminogen activator inhibitor-1 (PAI1), SERPINE1 (gene 5054)
# Assay: BSK_BE3C_PAI1: BioMAP Diversity Plus: BE3C Assay for Plasminogen activator inhibitor-1 (PAI1) Biomarker Activity (AID 2283037)
# Conditions: primary human bronchial epithelial cells; actives raise or lower the signal
# Outline: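 PAI-1 biomarker levels in treated human bronchial epithelial cells are determined by ELISA at 24 h. Both increases and decreases relative to DMSO are fitted.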
Structure (SMILES),AC50,outcome
O=C(N[C@@H](c1ccccc1)[C@@H]1CCCCN1)c1cccc(C(F)(F)F)c1Cl,32.4 µM (active),–
COc1ccc(OC(F)(F)F)cc1CN[C@H]1CCCN[C@H]1c1ccccc1,–,inactive
CCCCCCCCCCCCCCCCO,–,inactive
CC1=C(C)S(=O)(=O)CCS1(=O)=O,–,inactive
O=C(O)c1cccnc1,–,inactive
CC(=O)OCC(COC(C)=O)OC(C)=O,–,inactive
CC(=O)O,–,inactive
Oc1ccc(O)cc1,–,inactive
O=C1CCCCC1,–,inactive
C/C=C/C=C/C(=O)O,–,inactive
CCCCC(CC)COP(=O)(OCC(CC)CCCC)OCC(CC)CCCC (centres undefined),–,inactive
CC(=O)S[C@H](C(=O)N[C@H]1Cc2ccccc2[C@H]2CCC[C@@H](C(=O)O)N2C1=O)C(C)C,–,inactive
CN(C)C(=O)NC1(c2ccccc2)CCN(CCC[C@]2(c3ccc(Cl)c(Cl)c3)CCCN(C(=O)c3ccccc3)C2)CC1,–,inactive
CCCCCCCCCC[N+](C)(C)[O-],–,inactive
CC(C)c1cccc(C(C)C)c1NC(=O)NS(=O)(=O)c1cc(C(C)(C)O)co1,–,inactive
OCC(O)CO,–,inactive
Nc1nc(Cl)nc2c1ncn2[C@H]1C[C@H](O)[C@@H](CO)O1,–,inactive
CCCCCCCC(=O)OC,–,inactive
N[C@@H](Cc1c[nH]c2ccccc12)C(=O)O,–,inactive
CCCC(=O)O,–,inactive
Cc1cn([C@H]2C=C[C@@H](CO)O2)c(=O)[nH]c1=O,–,inactive
O=NO,–,inactive
Oc1ccccc1O,–,inactive
Cc1cc(SC2=C(O)C[C@@](CCc3ccc(N)cc3)(C(C)C)OC2=O)c(C(C)(C)C)cc1CO,–,inactive
